Data: PubChem BioAssay AID1851 (National Center for Advancing Translational Sciences (NCATS), 2009)
In all, about 16,000 compounds went through this assay and about 4,000 (25%) were called active. About 26% were inconclusive and are not listed. Calls follow the shape of the dose curve; as a rule, active = well fitted curve in the direction sought with a large enough effect; inconclusive = small, poorly fitted or top-dose-only effect, or effect the other way; inactive = no such curve, though single readings can be large or run the other way. Not all results are given here.

Molecular target: Cytochrome P450 2C9 (Homo sapiens) (UniProt P11712)
Assay: Cytochrome panel assay with activity outcomes
Details: recombinant CYP, pro-luciferin dealkylation, luminescence, p450-cyp2c9; series mostly up to 57.1 µM; activity, negative = inhibition: at the top concentration
% is scaled to controls: 0 for no effect and ±100 for the full control effect.

Sequence of Cytochrome P450 2C9 (Homo sapiens) (P11712 whole entry, looked up): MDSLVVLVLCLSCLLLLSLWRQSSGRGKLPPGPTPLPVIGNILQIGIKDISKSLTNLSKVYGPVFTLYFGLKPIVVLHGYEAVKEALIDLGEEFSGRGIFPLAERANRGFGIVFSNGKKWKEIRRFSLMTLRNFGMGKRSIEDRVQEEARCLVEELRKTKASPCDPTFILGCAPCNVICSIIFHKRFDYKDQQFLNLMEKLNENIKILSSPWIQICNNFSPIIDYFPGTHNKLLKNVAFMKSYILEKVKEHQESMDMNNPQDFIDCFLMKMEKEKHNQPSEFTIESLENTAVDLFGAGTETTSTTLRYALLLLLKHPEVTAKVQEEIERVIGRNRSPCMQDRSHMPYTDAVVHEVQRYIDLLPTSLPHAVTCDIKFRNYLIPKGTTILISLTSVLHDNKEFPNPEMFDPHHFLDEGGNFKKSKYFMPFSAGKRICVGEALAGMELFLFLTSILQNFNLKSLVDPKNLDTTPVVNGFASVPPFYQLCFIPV

Row | Structure (SMILES) | AC50 | activity, negative = inhibition
1 | c1ccc2c(CC3=NCCN3)cccc2c1 |  | -5.9% [at 25.6 µM] (inactive)
2 | CCOC(=O)c1ccc(Nc2nc(-c3cccnc3)nc3ccccc23)cc1 | 5.01 µM (active) | 
3 | O=C(O)[C@@H](O)[C@@H](O)[C@@H](O)[C@@H](O)C(=O)O (tested in a mixture with another compound) |  | -19.4% [at 25.6 µM] (inactive)
4 | COC(=O)c1cc(NS(=O)(=O)c2ccc(N3CCCCCC3)c([N+](=O)[O-])c2)cc(C(=O)OC)c1 | 2.24 µM (active) | 
5 | CS(=O)(=O)N1CCC[C@@]2(CCN(Cc3nccs3)C2)C1 |  | -13.9% (inactive)
6 | O=C(O)C[C@H]1OCC=C2C[N@@+]3([O-])CC[C@]45c6ccccc6N[C@@H]4[C@@H]1[C@H]2C[C@H]53 |  | 5.86% [at 11.4 µM] (inactive)
7 | COC(=O)c1ccc(NC(=O)Cn2nc(-c3ccncc3)nc2SCC(=O)Nc2nccs2)cc1 | 0.224 µM (active) | 
8 | CCOC(=O)c1cnc2c(cnn2CC)c1NN=C(C)C |  | -17.8% (inactive)
9 | COc1ccc(/C=C/C(=O)NCc2cn(C)nc2C)cc1COc1ccc(Br)cc1 | 12.6 µM (active) | 
10 | OCc1ccc(-c2nn(Cc3ccccc3)c3ccccc23)o1 | 31.6 µM (active) | 
11 | N#Cc1cccc(-c2nc(N3CCNCC3)c3ccccc3n2)c1 |  | 11.8% [at 2.29 µM] (inactive)
12 | CCN(CC)CCOC(=O)[C@@H](Cc1cccc2ccccc12)C[C@@H]1CCCO1 |  | 19.7% [at 25.6 µM] (inactive)
13 | CCCCC(=O)NNC(=S)NC(=O)c1cccc([N+](=O)[O-])c1 | 10 µM (active) | 
14 | CC(Oc1ccccc1)C(=O)Nc1nc2c(s1)C(=O)CC(C)(C)C2 (stereo unspecified) | 6.31 µM (active) | 
15 | CC(C)NC(=O)N1CCCC2(CCN(C(=O)c3csnn3)CC2)C1 |  | -5.11% (inactive)
16 | Cc1cccnc1NC(=O)C12CCC(C)(C(=O)O1)C2(C)C (stereo unspecified) |  | 1.81% (inactive)
17 | CSc1ccccc1NC(=O)CSCc1ccc(C)cc1 | 10 µM (active) | 
18 | CO[C@@H]1COC(=O)CCC[C@@H](C)[C@H](OC)COC(=O)[C@H](Cc2ccccc2)NC(=O)C/C=C\[C@H]1C |  | -2.4% [at 11.4 µM] (inactive)
19 | COc1cccc([C@H]2Oc3ccc(OC)cc3/C(=N\O[C@@H](C)c3cn([C@H](CO)Cc4ccccc4)nn3)[C@@H]2O)c1 | 1.58 µM (active) | 
20 | CCNc1ncc2nc(C)c(=O)n(Cc3cccs3)c2n1 |  | -3.88% (inactive)
21 | Cc1nc2nc[nH]n2c(=O)c1NC(=O)CC12CC3CC(CC(C3)C1)C2 |  | -28.9% (inactive)

Row | Structure (SMILES) | AC50 | activity, negative = inhibition
22 | c1ccc2c(N3CCOCC3)nc(-c3ccoc3)nc2c1 |  | 11.8% [at 2.29 µM] (inactive)
23 | CN(C)S(=O)(=O)c1cccc(NC(=O)COC(=O)c2ccc(Br)o2)c1 | 6.31 µM (active) | 
24 | CCCn1c(=O)c2c(ncn2C)n(CCC)c1=O |  | 3.38% (inactive)
25 | CC(C)(C)C(=O)N1CCN(c2ccc([N+](=O)[O-])c(NCC3CCCO3)c2)CC1 (stereo unspecified) | 12.6 µM (active) | 
26 | COc1ccc(CO/N=C/c2c(C)[nH]c(=O)[nH]c2=O)cc1 |  | -23.5% (inactive)
27 | CCC(=O)OCN1C(=O)C=CC1=O |  | 22.6% [at 11.4 µM] (inactive)
28 | COc1ccc(C(=O)n2c(SC)nc3cc4c(cc32)OCCO4)cc1 | 1.41 µM (active) | 
29 | COc1ccc(C(=O)c2ccc(OC)c(OC)c2)cc1OC | 11.2 µM (active) | 
30 | CC(C)CC(c1nnnn1C(C)C)N1CCN(c2ccccc2)CC1 (stereo unspecified) | 2 µM (active) | 
31 | CCOc1cc(CNCCCN2CCOCC2)cc(Br)c1OCC(=O)Nc1cccc(C(F)(F)F)c1 |  | -9.88% (inactive)
32 | Nc1nc2c(c(=O)[nH]1)N(C=O)[C@H](CNc1ccc(C(=O)N[C@@H](CCC(=O)O)C(=O)O)cc1)CN2 | inactive | 
33 | COc1ccc(C(Cl)=C(c2ccc(OC)cc2)c2ccc(OC)cc2)cc1 |  | 12.9% [at 25.6 µM] (inactive)
34 | COC(=O)[C@@]1(Cc2ccc(F)cc2)[C@H]2c3cc(C(=O)N(C)C)n(Cc4ccc(Cl)c(C(F)(F)F)c4)c3C[C@H]2CN1C(=O)c1ccccc1 | 3.98 µM (active) | 
35 | COc1ccccc1NC(=O)C1=C(C)Nc2nnnn2C1c1cccc(Br)c1 (stereo unspecified) | 14.1 µM (active) | 
36 | O=C(O)c1cc(C(=O)O)nc(C(=O)O)c1 |  | 13.5% [at 11.4 µM] (inactive)
37 | c1ccc2c(-n3ccnc3)nc(-c3ccoc3)nc2c1 |  | -6.66% [at 2.29 µM] (inactive)
38 | Cc1nc2ccc3nc(NC(=O)c4ccc(S(=O)(=O)N5CCOCC5)cc4)sc3c2s1 |  | -18.4% (inactive)
39 | O=C(NCCc1ccccc1)N1c2ccccc2Sc2ccccc21 | 12.6 µM (active) | 
40 | O=C(c1ccco1)N1CCC[C@@]2(CCN(Cc3nccs3)C2)C1 |  | -3.46% (inactive)
41 | CC(=C/c1ccccc1)/C=N/n1cnnc1 | 3.98 µM (active) | 
